Data from ChEMBL document CHEMBL4888484, “Replenishing the malaria drug discovery pipeline: Screening and hit evaluation of the MMV Hit Generation Library 1 (HGL1) against asexual blood stage Plasmodium falciparum ,using a nano luciferase reporter read-out” (2022).
Out of some 4,800 compounds screened, about 420 (8.8%) showed an effect of 50% or more. The full list was thinned out, with strong results kept by preference. Where a SMILES comes first, the peptide text is derived from it. The star is where a group is joined. NHPhenethyl = c1ccc(CCN*)cc1

What follows are compounds tested on Plasmodium falciparum (assay: Confirmatory screen in NF54 nanoGlo assay, in single point, at 2uM, 72h). Conditions: timepoint 72 hour.
Assay type: functional, Erythrocyte

Structure (SMILES) | % Inhibition
Cc1c(C(=O)NC[C@](C)(O)c2ccc(F)cc2F)cnn1C | 7%
CCc1cc(C(=O)N[C@@H](C)c2ccccc2)c2c(C3CC3)nn(Cc3ccccc3)c2n1 | -6%
CCCNC(=O)CNC(=NC1CC1)NCc1ccccc1C | -3%
S=c1cc(-c2ccccc2)n(Cc2ccco2)c2c1CCCC2 | 38%
COc1ccc(N(C(=O)c2ccccc2)C2CC(C)N(C(=O)c3ccccc3)c3cc(OC)c(OC)cc32)cc1OC (configuration not stated) | -1%
Cn1c(=O)c2c(-c3ccc(Cl)cc3)n(-c3cccc4cccc(N)c34)cc2n(C)c1=O | 91%
CC[C@H]1C(=O)NCCN1C(=O)c1cc(C)n[nH]1 | 7%
O=C(Nc1nncs1)NC(C1CC1)C1CC1 | 0%
CC1(C)CC[C@H](NC(=O)CCNc2ncccn2)c2ccccc21 | -8%
CC(NCC(O)Cn1c(-c2ccccc2)c(-c2ccccc2)c2ccc3ccccc3c21)c1ccccc1 (configuration not stated) | 88%
CC(C)c1nc(C(=O)Nc2ccccc2CN2CCNC2=O)cs1 | 3%
CCCN1CCN(CC(=O)Nc2sccc2C#N)c2cc(F)ccc21 | 2%
C=CCS(=O)(=O)NC(=O)c1cc(C)c(C)cc1Cl | -2%
Cc1cccc(-n2c(-c3sc(Nc4ccccc4)nc3-c3ccccc3)nc3ccccc3c2=O)c1 | 6%
Cc1ccc(/N=C(/Nc2ccc(Br)cc2)c2cc(C(C)(C)C)c(O)c(C(C)(C)C)c2)cc1 | -15%
CC(=O)N1CCC(Nc2ccc3c(c2)CCC(=O)N3)CC1 | -17%
NC(=O)c1ccccc1NC(=O)C1CCN(c2cc(C3CC3)ncn2)CC1 | 53%
CC[C@](C)(NCCc1c[nH]c2ccccc12)c1nnnn1CCOC | -2%
COc1ccc(C(=O)N2CC[C@H](CC(=O)N3CCOCC3)C2)cc1 | -9%
O=C(Cc1ccc(N(Cc2cccc(F)c2)C(=O)C2CCCC2)cc1)NCCN1CCCC1 | 21%
CC(C)(C)OC(=O)Nc1cccc(N)n1 | 1%
CNC[C@H]1CCCN1C(=O)c1ccc(-c2noc(C(F)(F)F)n2)cc1 | 29%
Cc1noc([C@H](C)S(=O)(=O)Cc2cc(C)on2)n1 | 0%
CC(C)c1cc(=O)[nH]c(-n2nc(C3CC3)cc2NC(=O)c2ccc(F)cc2)n1 | 93%
O=C(C[C@@]1(O)C(=O)N(Cc2ccc(Cl)cc2Cl)c2ccccc21)c1ccccn1 | -10%

Structure (SMILES) | % Inhibition
COc1ccc(C(=O)C[n+]2nc(CNc3ccc(Br)cc3)n3c2CCCCC3)cc1 | 84%
O=C(NCC1CCCCC1O)c1cnn2ccncc12 (configuration not stated) | -12%
O=C(Nc1nncs1)c1cccc(C(=O)Nc2nncs2)n1 | 68%
Cc1nn(C)c(Oc2cccc(F)c2)c1NC(=O)CC(C)C | 8%
CC1(C)Oc2ccc(NC(=O)COc3ccccc3)cc2NC1=O | 11%
O=C(CCC1CCCC1)N1CCC(N2CCCCCC2)CC1 | 6%
COc1ccccc1N1CCN(C(=O)c2nnn(-c3ccccc3Cl)c2-c2cccnc2)CC1 | -2%
Cc1ccccc1[C@H]1CCN(c2ccc(NC(=O)c3ccc(Cl)cc3)c(C(=O)O)c2)C1 | -11%
CC1(C)CC(=O)C2(Cc3ccccc3N3CCN(Cc4ccccc4)C[C@H]32)C(=O)C1 | 8%
C[C@H](C(=O)NCC1CCN(Cc2ccccc2F)CC1)C1CCOCC1 | -6%
O=C(CCc1ccccc1)N[C@@H](c1ccccc1)c1ccc2c3c(cccc13)CC2 | -12%
O=C1CCC(=O)N1c1cnn(Cc2ccccc2)c1 | 1%
COc1ccc(-c2[nH]ncc2C(=O)NCC2CCCCC2)cc1OC | 2%
CN(C(=O)Cc1cc(Br)ccc1F)c1nncn1C | 9%
Cc1nsc(N2CCN(CC(C)O)C(C)C2)n1 (configuration not stated) | -4%
O=C(CNC(=O)OCc1ccccc1)Nc1ccc(F)cc1 | -12%
Cc1noc(C(C)(C)NC(=O)Nc2c[nH]nc2-c2nccs2)n1 | -7%
O=C(N[C@@H](N1CCCCC1)C(Cl)(Cl)Cl)c1cccnc1 | 2%
Cc1c(NC(=O)CCc2ccsc2)nnn1Cc1ccccc1F | -10%
COc1ccc(CCN2C(=O)CC[C@H]2c2cn(C)c3ccccc23)cc1OC | -1%
COCCN(CC1CN(Cc2ccsc2)CC1c1cccc(F)c1)C(=O)C(C)C (configuration not stated) | 2%
Cc1cc(=O)[nH]c(N2CCCCCC2)n1 | -2%
CC1(C)Oc2ccc(NC(=O)c3ccco3)cc2NC1=O | -2%
OCCNCc1c(Cl)cccc1Cl | -1%
COc1ccc(CCc2nc(NC(=O)c3nc(C)sc3C)n[nH]2)cc1OC | 65%

Structure (SMILES) | % Inhibition
Cc1cnccc1NCCNC1CCN(c2ccc(Cl)cc2)CC1 | 99%
CN(Cc1cc(C(F)(F)F)ccc1Cl)[C@H]1CCc2nn(C)c(=O)n2CC1 | -8%
COc1ccc(C(=O)N2CC[C@H](c3nc(C4CCOCC4)no3)C2)cc1OC | 2%
C[C@H]1CCc2c(cnc3c(C(=O)NC4CC4)cnn23)C1 | -8%
CCOc1ccc(-[n+]2cc(-c3ccccc3)n3c2CCC3)cc1 | 80%
COc1ccc([C@@H]2c3[nH]c4ccc(OC)cc4c3CCN2C(=O)NCc2ccc(F)cc2)cc1 | 14%
CN(C(=O)C(C)(C)Nc1ncc(C(F)(F)F)cc1Cl)c1ccc(Cl)cc1 | 35%
Cc1cccc(NC(=O)[C@@H](C#N)C(=O)C2CCC2)c1 | 0%
CC[n+]1c(/C=C/N(C)c2ccccc2)oc2ccccc21 | 80%
CC(C)C(=O)Nc1ccc(-c2cc(-c3ccc(NC(=O)C(C)C)cc3)nc(-c3ccncc3)n2)cc1 | 56%
CCOc1ccc([C@@H](Nc2nc(C)cc(C)n2)c2cc(C)sc2NC(=O)c2ccccc2)cc1 | 1%
Cc1nn(CCC(=O)NC2CCCC2)cc1Br | -10%
Cc1ccc(S(=O)(=O)c2c(NS(=O)(=O)c3ccccc3)n(CCc3ccccc3)c3nc4ccccc4nc23)cc1 | 100%
CCN1CCC(CCNC(=O)c2cc3c(s2)N(CC)CCCC3)CC1 | -7%
CC(C)(C)c1ccc(NC(=O)c2ccnnc2)c(O)c1 | -8%
CCNc1nc(C)cc(Nc2ccc(NS(=O)(=O)c3c(C)noc3C)cc2)n1 | 92%
CC(N)C(=O)NC(C)C(=O)NCCc1ccccc1 (stereo not drawn) (H-Ala-Ala-NHPhenethyl; configuration not given here) | -5%
CCCC[C@H](CC)C(=O)Nc1ccccc1C | 7%
COc1ccc(CC(=N)Nc2cc3cc(OC)c(OC)cc3c(Cc3ccc(OC)c(OC)c3)n2)cc1OC | 80%
CN(C)c1ccc(-c2nc([C@H]3CCOC3)cs2)cc1 | 6%
CNC(=O)N1CCN(c2cc(C)nc(C3CC3)n2)CC1 | -18%
CNC(=NCCCOc1cccc(OC)c1)NC | -6%
C=CCNC(=O)N1CCC(c2nc(C)ccc2C(=O)N2CCCC2)CC1 | -2%
CCN(C(=O)Cn1ncn2nc(-c3cccc4ccccc34)cc2c1=O)c1ccccc1 | 1%
COc1ccc(S(=O)(=O)N(C2CCCCC2)C2CCCCC2)cc1 | -11%

Structure (SMILES) | % Inhibition
CC(C)(C)CC(=O)NC[C@H]1OC[C@@H](NC2CCCC2)[C@@H]1O | 3%
Cc1ccc(-c2cc(O)cc(CC[C@H]3CCCCN3)c2)c(C)n1 | 53%
Cc1nn(C)cc1-c1nn(-c2nc(C3CC3)cc(C(F)(F)F)n2)c(-c2cn(C)nc2C)c1C | 16%
CC(C)(C)c1ccc(C(=O)N[C@H]2CCCC[C@@H]2NC(=O)c2ccc(C(C)(C)C)cc2)cc1 | -5%
CC(=O)Nc1ncc(Br)cc1C | 3%
Cc1nc2ccccc2n1CCC(=O)N1CCN(Cc2ccc3c(c2)OCO3)CC1 | 2%
Clc1ccc(COc2ccc(CNC3CCCCC3)cc2Br)cc1 | -4%
OC(CNC1CCCNc2ccccc21)c1ccc(Cl)s1 (configuration not stated) | 58%
CC1=C(C(=O)Nc2cccc(Cl)c2)[C@H](c2csnn2)NC(=O)N1 | -20%
CCn1cc(-c2nc(-c3ccccc3C)no2)c(=O)c2cc(F)c(N3CCCCC3)cc21 | 47%
CC(C)(C)OC(=O)N1C[C@@H](O)CC1=O | -11%
O=C1O[C@@H](CO)CN1c1cccc(F)c1 | -4%
O=C(OCc1ccc(C(F)(F)F)nc1)c1ccc(C(F)(F)F)nc1 | 7%
CC(C)Nc1nc2nonc2n2cnnc12 | 69%
Cc1cccc(NS(=O)(=O)c2cc(C(=O)NCc3ccc4c(c3)OCO4)ccc2Cl)c1C | 5%
C=CCN1C(=O)OC(C)(CCC=C(C)C)C1(C)O (configuration not stated) | 9%
O=C(CCn1nc(-c2ccc(Br)cc2)ccc1=O)NCc1ccc2c(c1)OCO2 | -4%
CC(C)CCn1c(=O)c2sccc2n(CC(=O)N(C)c2ccccc2)c1=O | 5%
CCOCCc1nc(-c2ccccn2)c(CCOCC)nc1-c1ccccn1 | 10%
CC(NC(=O)N[C@@H]1C=C[C@H](CO)C1)c1ccncc1F (some centres not stated) | 2%
O=C1C[C@H](c2cccnc2)c2cnn(C3CCCC3)c2N1 | 6%
CN(C)CCCNCc1ccc(Cl)cc1Cl | -3%
